The supplement of paper PMC11732987, “Enantioselective OTUD7B fragment discovery through chemoproteomics screening and high-throughput optimisation” (Communications Chemistry, 2025)

Assays:
Experiment in all cases: log2 ratio of Biotin-Ahx-Ub-VS probe labelling (fragment/DMSO); higher = less target engagement (more negative = stronger competition), active = hit call of the paper (q ≤ 0.05, log2 ratio ≤ -1)
Settings in all cases: compound concentration: 200 uM; treatment time: 3 h
ALG13 = target: T1, ALG13 (UniProt Q9NP73)
T1 sequence (whole entry): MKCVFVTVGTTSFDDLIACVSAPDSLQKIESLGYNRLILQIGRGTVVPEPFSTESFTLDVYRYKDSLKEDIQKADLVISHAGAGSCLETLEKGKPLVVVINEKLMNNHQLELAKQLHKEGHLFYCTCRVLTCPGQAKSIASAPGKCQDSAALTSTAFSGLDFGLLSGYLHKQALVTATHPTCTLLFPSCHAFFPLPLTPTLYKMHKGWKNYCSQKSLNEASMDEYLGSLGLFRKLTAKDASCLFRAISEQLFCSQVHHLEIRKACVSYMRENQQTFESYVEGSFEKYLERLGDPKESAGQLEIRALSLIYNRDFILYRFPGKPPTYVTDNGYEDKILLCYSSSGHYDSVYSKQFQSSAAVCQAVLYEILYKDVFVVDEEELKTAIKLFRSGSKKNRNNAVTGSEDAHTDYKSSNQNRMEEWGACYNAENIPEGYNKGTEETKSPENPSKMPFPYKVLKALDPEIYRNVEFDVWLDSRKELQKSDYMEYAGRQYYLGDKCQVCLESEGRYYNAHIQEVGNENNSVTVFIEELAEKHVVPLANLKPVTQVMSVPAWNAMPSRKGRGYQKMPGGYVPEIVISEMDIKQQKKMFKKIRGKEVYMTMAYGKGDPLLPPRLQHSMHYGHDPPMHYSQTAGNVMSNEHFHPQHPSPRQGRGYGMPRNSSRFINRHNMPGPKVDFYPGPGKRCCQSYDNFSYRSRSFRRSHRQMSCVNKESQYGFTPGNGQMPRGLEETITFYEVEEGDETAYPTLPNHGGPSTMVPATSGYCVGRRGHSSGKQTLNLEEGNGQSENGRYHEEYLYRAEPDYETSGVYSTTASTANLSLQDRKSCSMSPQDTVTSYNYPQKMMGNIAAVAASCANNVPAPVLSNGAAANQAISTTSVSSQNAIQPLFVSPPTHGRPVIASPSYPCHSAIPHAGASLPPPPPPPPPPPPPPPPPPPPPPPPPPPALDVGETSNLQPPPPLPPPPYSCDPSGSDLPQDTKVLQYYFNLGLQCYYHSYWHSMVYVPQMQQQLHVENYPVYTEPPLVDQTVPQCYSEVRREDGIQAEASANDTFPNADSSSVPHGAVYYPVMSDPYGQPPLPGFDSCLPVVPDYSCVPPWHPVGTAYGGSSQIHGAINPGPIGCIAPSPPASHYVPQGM
How it was run: (§1)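 Labelling with Biotin-Ahx-Ub-VS (0.5 µM final, 1 h) followed a 3 h triplicate treatment of HEK293T lysate (495 µg per sample, Tris/CHAPS/IGEPAL buffer with protease inhibitors) with fragment at 200 µM or vehicle. Labelled DUBs were NeutrAvidin-enriched, digested with LysC and trypsin, and run by diaPASEF LC-MS/MS. The values, average log2 fragment/vehicle ratios by unpaired t-test, come from global-median-normalised Spectronaut label-free quantities. Proteins with ≥2 unique peptides were used.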

ATXN3 = ATXN3 (UniProt P54252)
How it was run: as §1

BAP1 = target: T2, BAP1 (UniProt Q92560)
T2 sequence (whole entry): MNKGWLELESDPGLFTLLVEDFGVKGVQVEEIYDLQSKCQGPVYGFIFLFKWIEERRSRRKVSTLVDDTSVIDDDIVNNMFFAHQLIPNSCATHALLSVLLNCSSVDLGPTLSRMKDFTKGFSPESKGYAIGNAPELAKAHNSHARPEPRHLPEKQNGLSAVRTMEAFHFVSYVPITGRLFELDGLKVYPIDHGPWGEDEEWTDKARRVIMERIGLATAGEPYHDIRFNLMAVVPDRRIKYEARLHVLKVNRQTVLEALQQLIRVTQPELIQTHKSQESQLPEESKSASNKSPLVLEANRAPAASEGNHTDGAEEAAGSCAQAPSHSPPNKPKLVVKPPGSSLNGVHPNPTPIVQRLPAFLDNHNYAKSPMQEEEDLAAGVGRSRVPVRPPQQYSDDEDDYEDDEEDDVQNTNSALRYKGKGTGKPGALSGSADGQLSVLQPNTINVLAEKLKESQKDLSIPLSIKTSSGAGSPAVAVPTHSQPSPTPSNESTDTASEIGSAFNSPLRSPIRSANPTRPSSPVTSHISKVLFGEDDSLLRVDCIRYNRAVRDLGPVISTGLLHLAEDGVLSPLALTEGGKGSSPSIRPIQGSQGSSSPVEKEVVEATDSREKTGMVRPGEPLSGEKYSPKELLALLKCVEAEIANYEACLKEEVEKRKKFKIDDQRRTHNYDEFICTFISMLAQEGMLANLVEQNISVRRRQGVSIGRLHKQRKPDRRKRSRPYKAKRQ
How it was run: as §1

EIF3F = EIF3F (UniProt O00303)
How it was run: as §1

EIF3H = EIF3H (UniProt O15372)
How it was run: as §1

FAM105A = target: T3, FAM105A (UniProt Q9NUU6)
T3 sequence (whole entry): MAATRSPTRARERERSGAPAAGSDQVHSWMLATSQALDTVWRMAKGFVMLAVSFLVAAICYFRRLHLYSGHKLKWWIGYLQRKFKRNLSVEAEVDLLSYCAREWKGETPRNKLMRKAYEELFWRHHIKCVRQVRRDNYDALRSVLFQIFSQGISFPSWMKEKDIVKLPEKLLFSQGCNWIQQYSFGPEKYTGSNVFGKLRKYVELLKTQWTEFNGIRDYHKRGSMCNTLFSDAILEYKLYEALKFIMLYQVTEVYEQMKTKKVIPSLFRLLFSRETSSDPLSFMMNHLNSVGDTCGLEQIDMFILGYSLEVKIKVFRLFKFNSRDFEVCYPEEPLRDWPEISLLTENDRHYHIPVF
How it was run: as §1

OTUB1 = OTUB1 (UniProt Q96FW1)
How it was run: as §1

OTUD4 = target: T4, OTUD4 (UniProt Q01804)
T4 sequence (whole entry): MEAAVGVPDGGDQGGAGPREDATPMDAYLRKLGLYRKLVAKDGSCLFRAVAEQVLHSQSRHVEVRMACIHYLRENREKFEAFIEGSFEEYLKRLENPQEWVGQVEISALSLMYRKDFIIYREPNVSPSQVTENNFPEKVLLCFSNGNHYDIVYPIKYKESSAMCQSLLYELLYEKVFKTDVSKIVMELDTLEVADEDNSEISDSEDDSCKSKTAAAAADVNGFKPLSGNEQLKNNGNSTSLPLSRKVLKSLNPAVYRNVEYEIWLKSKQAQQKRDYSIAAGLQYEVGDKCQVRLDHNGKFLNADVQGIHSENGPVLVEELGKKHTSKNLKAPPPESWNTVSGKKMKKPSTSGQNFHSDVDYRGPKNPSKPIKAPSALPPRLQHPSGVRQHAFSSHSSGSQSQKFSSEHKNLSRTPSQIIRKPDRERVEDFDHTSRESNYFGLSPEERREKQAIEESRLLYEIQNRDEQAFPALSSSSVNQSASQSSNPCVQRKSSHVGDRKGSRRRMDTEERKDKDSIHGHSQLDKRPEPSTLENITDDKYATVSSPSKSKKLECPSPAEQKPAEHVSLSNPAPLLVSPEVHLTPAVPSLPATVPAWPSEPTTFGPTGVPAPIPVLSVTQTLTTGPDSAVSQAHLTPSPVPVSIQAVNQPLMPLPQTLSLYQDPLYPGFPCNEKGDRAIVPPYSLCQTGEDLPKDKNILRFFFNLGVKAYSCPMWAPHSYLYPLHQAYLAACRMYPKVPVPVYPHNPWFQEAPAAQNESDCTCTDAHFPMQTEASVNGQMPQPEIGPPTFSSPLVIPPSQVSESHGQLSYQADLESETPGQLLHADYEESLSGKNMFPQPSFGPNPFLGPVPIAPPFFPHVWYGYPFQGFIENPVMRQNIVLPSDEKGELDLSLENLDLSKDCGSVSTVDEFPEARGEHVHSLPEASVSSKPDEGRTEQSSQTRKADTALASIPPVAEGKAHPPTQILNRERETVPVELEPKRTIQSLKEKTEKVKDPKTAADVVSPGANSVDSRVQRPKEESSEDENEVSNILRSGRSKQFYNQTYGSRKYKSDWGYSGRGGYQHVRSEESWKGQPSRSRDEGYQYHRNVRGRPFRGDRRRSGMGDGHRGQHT
How it was run: as §1

OTUD5 = target: T5, OTUD5 (UniProt Q96G74)
T5 sequence (whole entry): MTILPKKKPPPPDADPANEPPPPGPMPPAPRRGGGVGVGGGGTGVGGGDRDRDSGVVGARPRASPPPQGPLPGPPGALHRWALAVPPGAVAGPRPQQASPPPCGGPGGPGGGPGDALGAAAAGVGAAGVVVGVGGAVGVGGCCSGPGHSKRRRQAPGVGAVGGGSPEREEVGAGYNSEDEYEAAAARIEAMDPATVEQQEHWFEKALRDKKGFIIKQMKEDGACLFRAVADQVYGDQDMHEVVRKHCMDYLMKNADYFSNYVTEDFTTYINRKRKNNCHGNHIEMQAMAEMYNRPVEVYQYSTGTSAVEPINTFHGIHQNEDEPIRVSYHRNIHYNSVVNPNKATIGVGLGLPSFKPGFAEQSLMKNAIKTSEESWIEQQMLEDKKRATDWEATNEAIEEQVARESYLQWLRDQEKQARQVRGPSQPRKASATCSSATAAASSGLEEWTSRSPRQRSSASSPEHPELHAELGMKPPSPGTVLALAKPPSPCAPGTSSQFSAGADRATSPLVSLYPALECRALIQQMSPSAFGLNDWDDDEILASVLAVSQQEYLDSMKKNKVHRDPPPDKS
How it was run: as §1

Measured: log2 ratio of Biotin-Ahx-Ub-VS probe labelling

Chain of EIF3H (O15372 whole entry): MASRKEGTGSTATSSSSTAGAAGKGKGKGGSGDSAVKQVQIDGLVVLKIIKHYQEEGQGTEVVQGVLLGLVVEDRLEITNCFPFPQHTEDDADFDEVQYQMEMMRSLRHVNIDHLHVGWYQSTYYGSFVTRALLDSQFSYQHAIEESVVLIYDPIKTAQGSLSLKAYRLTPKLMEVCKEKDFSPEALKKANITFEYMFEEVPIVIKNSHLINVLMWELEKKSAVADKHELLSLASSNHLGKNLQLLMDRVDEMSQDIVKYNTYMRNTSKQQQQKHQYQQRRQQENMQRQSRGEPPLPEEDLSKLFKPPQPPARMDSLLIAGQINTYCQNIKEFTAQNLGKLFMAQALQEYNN
Chain of OTUB1 (Q96FW1 whole entry): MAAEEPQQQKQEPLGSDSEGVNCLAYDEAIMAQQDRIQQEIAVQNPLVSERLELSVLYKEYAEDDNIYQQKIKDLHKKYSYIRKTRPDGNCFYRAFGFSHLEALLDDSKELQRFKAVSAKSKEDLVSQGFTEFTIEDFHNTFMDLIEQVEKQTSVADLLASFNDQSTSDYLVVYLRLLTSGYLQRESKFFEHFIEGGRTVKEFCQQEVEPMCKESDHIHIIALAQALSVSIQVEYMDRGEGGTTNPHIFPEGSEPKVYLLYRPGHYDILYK
Chain of EIF3F (O00303 whole entry): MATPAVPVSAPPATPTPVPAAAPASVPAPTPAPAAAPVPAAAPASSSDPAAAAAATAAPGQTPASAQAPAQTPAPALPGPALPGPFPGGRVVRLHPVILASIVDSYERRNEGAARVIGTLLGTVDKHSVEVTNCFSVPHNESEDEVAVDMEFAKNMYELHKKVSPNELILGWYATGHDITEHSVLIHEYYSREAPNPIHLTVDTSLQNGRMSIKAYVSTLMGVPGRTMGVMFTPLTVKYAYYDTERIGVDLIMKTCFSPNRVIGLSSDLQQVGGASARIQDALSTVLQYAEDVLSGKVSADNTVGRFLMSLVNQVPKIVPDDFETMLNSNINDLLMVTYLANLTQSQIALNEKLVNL
Chain of ATXN3 (P54252 whole entry): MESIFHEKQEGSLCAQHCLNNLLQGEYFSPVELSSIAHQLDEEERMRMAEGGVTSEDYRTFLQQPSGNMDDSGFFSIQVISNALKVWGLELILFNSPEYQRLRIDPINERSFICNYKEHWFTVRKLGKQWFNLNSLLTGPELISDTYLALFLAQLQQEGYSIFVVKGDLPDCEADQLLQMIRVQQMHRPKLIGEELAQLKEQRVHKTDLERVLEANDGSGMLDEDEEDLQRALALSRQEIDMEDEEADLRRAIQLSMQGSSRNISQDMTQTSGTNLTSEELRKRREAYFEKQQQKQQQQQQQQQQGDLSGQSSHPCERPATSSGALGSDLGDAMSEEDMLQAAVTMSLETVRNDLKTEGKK

O=C(CCl)Nc1ccccc1C(F)(F)F
inactive: ALG13 0.259 | ATXN3 -0.449 | EIF3F -0.519 | EIF3H 0.185 | FAM105A 0.257 | OTUB1 -0.144 | OTUD4 -0.356 | OTUD5 -0.489
active: BAP1 -2.61
